We go through 40 compounds from PubChem BioAssay (NCI).

Compounds without any hit were thinned out: in the full panel of roughly 83,000, 20% have a hit.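 For each line, cells grew in 96-well plates with the test compound present at a single concentration for 48 hours.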 The source made the active and inactive calls.

For the assay, the system named is IGROV1 ovarian. In words: NCI-60 one-dose screen, 48 h (100 = growth as untreated, 0 = no growth, -100 = all killed). The following applies: 10 µM unless noted. As to the method: Growth inhibition of the IGROV1 human tumor cell line is measured as a screen for anti-cancer activity. Cells are grown in 96 well plates and exposed to the test compound for 48 hours. Compounds are tested at a single concentration, which is 10^-5 M for most compounds. The reported endpoint is percent growth (GI% or GIPRCNT), where numbers from 0 - 100% represent growth inhibition, and numbers from -100% - 0 represent cell death. For example, a value of 40 represents 60% growth inhibition. A value of 0 means no net growth occurred over the course of the experiment. A value of -40 indicates 40% of cells at the beginning of the experiment died by the end of the experiment. A value of -100 means all cells are dead at the end of the experiment.
NCI-60 Human Tumor Cell Lines Screen was performed using the standard one-dose NCI protocol, which is described in more detail at https://dtp.cancer.gov/discovery_development/nci-60/default.htm.
Compounds with GIPRCNT values below 10 were considered active. Activity score was based on GIPRCNT using the following formula: […]
Score is 0 for GIPRCNT values of 100 or above, 50 for GIPRCNT values of 0, and 100 for GIPRCNT values of -100.
Take `CNC1=C([N+](=O)[O-])C(c2ccccc2O)C(C#N)=C(c2cccs2)O1` (stereo not given): the growth was 90.3% (inactive).
The value for `COc1cc2ccc(C(C)=O)cc2cc1OC` was 106% (inactive).
The value for `O=C1Nc2ccc(Cl)cc2/C1=C\c1c(-c2ccc(F)cc2)nc2ccccn12` was 20.6% (inactive).
`COc1ccc(-c2cc(-c3cc4ccccc4oc3=O)n(-c3ccccc3)n2)cc1`: the growth was 14% (inactive).
The value for `COC(=O)c1ccc2c(c1)nc(-c1ccc(Cl)cc1)n2-c1cc(C(C)(C)C)[nH]n1` was 54.2% (inactive).
The value for `COc1cc(NCC(O)CN(CC(C)C)CC(C)C)c2ncccc2c1` (stereo not given) was 74.3% (inactive).
As for `NC(N)=N/N=C/c1ccc(Cl)cc1`, the growth was 97.6% (inactive).
Next, `Cc1ccc(NC(=O)c2cc(NCc3cc(O)ccc3O)ccc2O)cc1`: 97.9% (inactive); `O=C(O)C(CCc1ccccc1)NCc1ccccc1` (stereo not given): 101% (inactive); `CN1CCC2(CC1)N=C(SCC(=O)Nc1cnc3ccccc3c1)C(c1ccc(Br)cc1)=N2`: 16.2% (inactive).
For `CCOC(=O)C(Cc1ccccc1)n1c(O)c(/C=N/c2ncc(Cc3ccc(Cl)cc3Cl)s2)sc1=S` (stereo not given), the growth was 37.6% (inactive).
Next, `CCn1c(=O)c(C(=O)NCCCO)c(O)c2ccccc21`: 108% (inactive); `Cc1c2c(cc3c1[nH]c1ccccc13)C=NCC2`: 105% (inactive); `CC(C)(C)c1ccc(C(=O)Nc2sc3cc(O)ccc3c2C(N)=O)cc1`: 57.9% (inactive).
Next, `O=C(NCCN1CCCC1)n1cc(-c2ccncc2)c(-c2cc(O)cc(Cl)c2)n1`: 109% (inactive).
Turning to `O=C(Nc1ccncc1)C(=O)c1cn(S(=O)(=O)c2cccc(Cl)c2F)c2ccccc12`, the growth was 70.9% (inactive).
The value for `Cc1ccc(Nc2cc(Cl)c([N+](=O)[O-])cc2[N+](=O)[O-])cc1` was 27.7% (inactive); that for `Nc1c(C(=O)C[C@@H](N)CO)ccc2c1C(=O)CCO2` was 51.4% (inactive).
For the compound `C(=Nc1ccc(-c2ccc(N=Cc3ccccc3)cc2)cc1)c1ccccc1`, the growth is 87.6% (inactive).
On to `C[C@@H]1N=C(c2ccc3ccccc3c2)Nc2nc3ccccn3c2C1=O`, for which the growth is 32.1% (inactive).
The value for `CSc1ccc(/C=C2\C=C(CC(=O)NCc3ccc(C(=O)c4ccccc4)cc3)c3cc(F)ccc32)cc1` was 10.3% (inactive); that for `O=S1(=O)NCCCN1CCNc1nccc(-c2c(-c3cccc(O)c3)nc3sccn23)n1` was 56.7% (inactive); that for `Oc1ccc(-c2nnc3c4[nH]ccc4ncn23)cc1` was 84% (inactive).
As for `Cc1ccc(NC(=O)c2sc3nc4c(cc3c2N)C(=O)CCC4)cc1Cl`, the growth was 106% (inactive).
Regarding `COc1ccc(-c2cnc(-c3ccncc3-c3cccc(OC)c3)o2)cc1`, the growth was 37.1% (inactive).
On to `CC(=O)CC(c1ccc([N+](=O)[O-])cc1)c1c(O)c2ccccc2oc1=O` (stereo not given), for which the growth is 107% (inactive).
The value for `N=c1nc(N2CCCCC2)cc(N)n1O` was 118% (inactive); that for `CCNC(=O)c1ccc2c(c1)nc(-c1ccc(Cl)cc1)n2-c1cc(C(C)(C)C)[nH]n1` was 47.7% (inactive).
With `CCN(CC)c1ccc(/C=N/NC(=O)C[N+](C)(C)C)cc1`, the growth is 115% (inactive).
For `CC1=C(O)C(=O)CC1`, the growth was 107% (inactive).
Turning to `COc1ccc(C(=O)OC2C(OC3C(O)COC(O[C@H]4C[C@H]5[C@@H]6CC=C7C[C@@H](O)CC[C@]7(C)[C@H]6CC[C@]5(C)[C@H]4[C@H](C)C(=O)CCC(C)C)C3OC(C)=O)OCC(O)C2O)cc1` (stereo not given in full), the growth was 28.3% (inactive).
The value for `C[N+](C)(C)CCCCCCCCCC[N+](C)(C)C` was 91.5% (inactive); that for `CCOC(=O)C1=C(C)NC(=S)NC1c1ccccc1` (stereo not given) was 97.4% (inactive); that for `CCN(CC)Cc1cc(Nc2ccnc3ccc(OC)cc23)ccc1O` was 23.8% (inactive).
On to `O=C(CSc1nc2c(n1Nc1ccccc1)-c1ccccc1SC2)Nc1nccs1`, for which the growth was 91.4% (inactive).
The value for `CC(C)(C)c1nn(-c2ccccc2)c2c1C(=O)CSC(c1ccc3c(c1)OCO3)N2` (stereo not given) was 88.5% (inactive); that for `COc1cc(C2CC(c3ccccc3)=NN2C=O)ccc1Oc1ccnc2cc(Cl)ccc12` (stereo not given) was 80.1% (inactive); that for `Cc1c(C(N)=O)sc2ncn(CC(=O)NN=C3CCCCC3)c(=O)c12` was 135% (inactive).
The value for `COc1cc([N+](=O)[O-])cc(OC)c1OC` was 100% (inactive).
Turning to `Cc1c(C(=O)Nc2ccccc2F)sc2c(=O)[nH]cnc12`, the growth was 76.4% (inactive).
